Drawing on PubChem BioAssay (EPA / NIEHS), this text covers AC50 and outcome for three molecules.

Assay [1] is described as follows: ATG_DR4_LXR_CIS: Attagene CIS-FACTORIAL HepG2 Assay for human Liver X Receptor (LXR), DR4 submotif (AID 2282929). To be noted: HepG2 Attagene DR4 cis-reporter, mRNA transcription; actives raise or lower the signal. In short, it runs like this: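 DR4 cis-reporter in HepG2, 24 h exposure. Detection: RT-PCR, 6-FAM labelling, CE fragment analysis. Endpoint fitted bidirectionally, DMSO = baseline.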

Assay [2] deals with Aryl hydrocarbon receptor (Homo sapiens) (UniProt P35869). Briefly: ATG_Ahr_CIS: Attagene CIS-FACTORIAL HepG2 Assay for human Aryl Hydrocarbon Receptor (Ahr) (AID 2282930). To be noted: HepG2 AhR cis-factorial reporter transcription; actives raise or lower the signal. In short, it runs like this:
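HepG2 cells transiently transfected with cis-element-driven multiplexed reporter transcription units; endogenous transcription factor activity measured as reporter mRNA 24 h after dosing. RT-PCR, 6-FAM labelling, HpaI digestion, capillary electrophoresis; bidirectional fitting versus DMSO baseline.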

Assay [3] is described as follows: ATG_AP_1_CIS: Attagene CIS-FACTORIAL HepG2 Assay for human Activator Protein 1 (AP-1) (AID 2282931). The following applies: HepG2 Attagene cis-factorial AP-1 reporter mRNA; actives raise or lower the signal. The method in brief: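 Cis-regulated reporter units transiently expressed in HepG2 report endogenous transcription-factor activity. Signal: reporter mRNA at 24 h, via RT-PCR and fluorescent capillary electrophoresis. Endpoint derived by bidirectional fitting, DMSO as negative control.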

The nature of assay [4]: ATG_AP_2_CIS: Attagene CIS-FACTORIAL HepG2 Assay for human Activator Protein 2 (AP-2) (AID 2282932). The following applies: HepG2 AP-2 cis-reporter, Attagene transcription factor profiling; actives raise or lower the signal. The method in brief: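 Cells (HepG2) transfected with promoter-driven reporter constructs, treated 24 h. Total RNA reverse-transcribed, reporter cDNA PCR-amplified, FAM-labelled by primer extension, digested, resolved by capillary electrophoresis. Activity fitted both directions versus DMSO.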

Assay [5] is described as follows: ATG_BRE_CIS: Attagene CIS-FACTORIAL HepG2 Assay for human Bone Morphogenetic Protein (BMP) Response Element (BRE) (AID 2282933). To be noted: HepG2 BMP response element reporter, Attagene transcription factor profiling; actives raise or lower the signal. In short, it runs like this:
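A HepG2 multiplex reporter system measured inducible reporter mRNA 24 h post-dosing. Detection: RT-PCR, 6-FAM primer extension, HpaI digestion, capillary electrophoresis. Activity fitted bidirectionally relative to DMSO.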

For assay [6], the target named is Retinoic acid receptor alpha (Homo sapiens) (UniProt P10276). Kind of assay: ATG_DR5_RAR_CIS: Attagene CIS-FACTORIAL HepG2 Assay for human Retinoic Acid Receptor Alpha (RARE), DR5 submotif (AID 2282934).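 For AC50: reporter responds to endogenous RAR alpha beta and gamma in HepG2 not RARA alone.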 The following applies: HepG2 Attagene cis-factorial RARE DR5 reporter, mRNA; actives raise or lower the signal. In short, it runs like this: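 HepG2 cells transiently transfected with multiplexed reporter units under cis (DR5 RARE) promoters, so endogenous transcription factor activity is measured. After 24 h compound exposure, reporter mRNA is quantified by RT-PCR with fluorescent labelling and capillary electrophoresis; bidirectional fitting versus DMSO.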
Retinoic acid receptor alpha (Homo sapiens), sequence (P10276 whole entry, looked up): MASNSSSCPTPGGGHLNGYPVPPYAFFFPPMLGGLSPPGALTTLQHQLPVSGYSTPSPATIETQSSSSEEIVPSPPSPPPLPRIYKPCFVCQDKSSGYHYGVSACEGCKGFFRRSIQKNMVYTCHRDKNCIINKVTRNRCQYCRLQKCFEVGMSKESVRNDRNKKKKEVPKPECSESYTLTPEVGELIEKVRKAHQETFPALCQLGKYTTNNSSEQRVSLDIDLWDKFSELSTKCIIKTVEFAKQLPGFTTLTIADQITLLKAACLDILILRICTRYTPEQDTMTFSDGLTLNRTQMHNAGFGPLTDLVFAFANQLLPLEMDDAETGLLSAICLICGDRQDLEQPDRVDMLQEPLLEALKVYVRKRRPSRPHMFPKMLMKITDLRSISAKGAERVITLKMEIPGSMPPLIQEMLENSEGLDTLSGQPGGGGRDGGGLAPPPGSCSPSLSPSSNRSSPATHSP

Assay [7] addresses Transcription factor E2F1 (Homo sapiens) (UniProt Q01094). Briefly: ATG_E2F_CIS: Attagene CIS-FACTORIAL HepG2 Assay for human E2F Transcription Factor 1 (AID 2282935). To be noted: HepG2 Attagene cis-reporter, E2F reporter RNA transcripts; actives raise or lower the signal. The method in brief:
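First, HepG2 cells were transfected with reporter transcription units. Next, they were dosed for 24 h. Then RNA was isolated, converted to cDNA, PCR-amplified, FAM-labeled, HpaI-digested and analyzed by capillary electrophoresis.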

The nature of assay [8]: ATG_E_Box_CIS: Attagene CIS-FACTORIAL HepG2 Assay for human Enhancer Box (E-box) (AID 2282936). To be noted: HepG2 E-box cis-reporter transcription, actives raise or lower the signal. In short, it runs like this:
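Endogenous transcription factor activity was sensed in human HepG2 liver cells through transfected cis-promoter reporter units. After 24 h of dosing, total RNA was reverse-transcribed and reporter cDNA resolved by capillary electrophoresis.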

Assay [9] in a line: ATG_M_61_CIS: Attagene CIS-FACTORIAL HepG2 Assay for M61 Transcription Factor (Internal Marker) (AID 2282937). To be noted: HepG2 Attagene CIS-FACTORIAL M61 internal marker reporter; actives raise or lower the signal. In short, it runs like this:
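Background-control endpoint: HepG2 cells with cis-regulated reporter constructs, 24 h exposure, reporter mRNA detected via fluorescent primer extension and capillary electrophoresis; values from bidirectional fitting with DMSO baseline.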

Assay [10] is described as follows: ATG_M_19_CIS: Attagene CIS-FACTORIAL HepG2 Assay for M19 Transcription Factor (Internal Marker) (AID 2282939). To be noted: HepG2 Attagene CIS-FACTORIAL M19 internal marker reporter; actives raise or lower the signal. The method in brief: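 Chemical-treated HepG2 (24 h) with MRTU constructs; reporter transcripts detected by fluorescent RT-PCR fragment analysis on capillary electrophoresis. Internal background marker, DMSO as baseline.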

The nature of assay [11]: ATG_ERE_CIS: Attagene CIS-FACTORIAL HepG2 Assay for Estrogen Response Element (ERE) (AID 2282940). To be noted: HepG2 ERE cis-reporter, Attagene RNA transcript; actives raise or lower the signal. In short, it runs like this: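 Human liver cells (HepG2) bearing transiently transfected, promoter-regulated reporter units were exposed 24 h. Reporter mRNA induction was detected by capillary electrophoresis of labelled RT-PCR products and fitted bidirectionally to DMSO.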

Assay [12] can be described thus: ATG_Ets_CIS: Attagene CIS-FACTORIAL HepG2 Assay for human Erythroblast Transformation Specific (ETS) (AID 2282941). To be noted: HepG2 ETS cis-reporter transcription, actives raise or lower the signal. The method in brief:
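RT-PCR/capillary electrophoresis fluorescence read-out of reporter mRNA; HepG2 transient multi-reporter transfection; 24 h compound exposure; gain or loss of signal fitted bidirectionally relative to DMSO.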

Assay [13] concerns the target Hepatocyte nuclear factor 3-beta (Homo sapiens) (UniProt Q9Y261). Briefly: ATG_FoxA2_CIS: Attagene CIS-FACTORIAL HepG2 Assay for human Forkhead box A2 (FOXA2) (AID 2282942). To be noted: HepG2 cis-reporter transcription factor activity, 24 h; actives raise or lower the signal. In short, it runs like this:
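Measured: reporter mRNA induction or loss in HepG2 transiently carrying multiple cis-regulated reporter units, 24 h after dosing. Quantified by RT-PCR plus capillary electrophoresis, normalised to DMSO.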

A short description of assay [14]: ATG_FoxO_CIS: Attagene CIS-FACTORIAL HepG2 Assay for human Forkhead box O (FoxO) (AID 2282943). To be noted: HepG2 Attagene cis-reporter, FoxO element, mRNA; actives raise or lower the signal. In short, it runs like this: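 HepG2 cells transiently transfected with cis-promoter-driven multiple reporter transcription units; 24 h after chemical dosing, reporter mRNA quantified by RT-PCR, fluorescent primer extension, HpaI digestion and capillary electrophoresis. Bidirectional fitting versus DMSO baseline.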

The nature of assay [15]: ATG_GATA_CIS: Attagene CIS-FACTORIAL HepG2 Assay for human GATA Binding Protein (AID 2282944). To be noted: HepG2 GATA cis-element reporter, Attagene multiplex mRNA; actives raise or lower the signal. In short, it runs like this: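 Transfected cis-reporter HepG2 cells were treated with chemicals for 24 hours. Total RNA was then converted to cDNA, amplified with reporter-specific primers and analysed by fluorescent capillary electrophoresis, using DMSO-treated wells as baseline.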

Assay [16] in a line: ATG_GLI_CIS: Attagene CIS-FACTORIAL HepG2 Assay for human Zinc Finger Protein GLI1 (AID 2282945). The following applies: HepG2, Attagene cis-factorial reporter mRNA, GLI element; actives raise or lower the signal. The method in brief:
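HepG2 cells transiently transfected with cis-promoter multiplexed reporter units report endogenous transcription factor activity. After 24 h chemical exposure, reporter mRNA was quantified by RT-PCR, 6-FAM labelling, HpaI digestion and capillary electrophoresis, with bidirectional fitting against DMSO.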

For assay [17], the target named is Bile acid receptor (Homo sapiens) (UniProt Q96RI1). Kind of assay: ATG_IR1_CIS: Attagene CIS-FACTORIAL HepG2 Assay for human Nuclear Receptor Subfamily 1 Group H Member 4 (NR1H4), IR1 submotif (AID 2282946). The following applies: IR1 reporter transcription, actives raise or lower the signal. The method in brief:
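Readout: reporter transcript levels by RT-PCR with fluorescent capillary electrophoresis, from HepG2 cells transiently transfected with multiplexed cis-regulated reporters and dosed 24 h. Gain- or loss-of-signal fitted versus DMSO negative control.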

Assay [18] in a line: ATG_GRE_CIS: Attagene CIS-FACTORIAL HepG2 Assay for human Glucocorticoid Response Elements (GRE) (AID 2282947). The following applies: HepG2 GRE cis-reporter, Attagene multiplex mRNA; actives raise or lower the signal. The method in brief:
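Cells (HepG2) bearing transfected cis-promoter reporter transcription units were treated with chemical for 24 hours. Reporter mRNA was measured via RT-PCR with capillary electrophoresis, and activity was fitted in both directions relative to DMSO.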

Assay [19] in a line: ATG_ISRE_CIS: Attagene CIS-FACTORIAL HepG2 Assay for human Interferon Regulatory Factor 1 (IRF1) binding to an Interferon-Stimulated Response Element (ISRE) (AID 2282948). The following applies: HepG2 ISRE cis-reporter (Attagene), mRNA transcription readout; actives raise or lower the signal. The method in brief: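 Read-out: fluorescent RT-PCR products resolved by capillary electrophoresis, reporting endogenous transcription factor activity via ISRE-driven reporter mRNA in transfected HepG2 cells dosed for 24 h; gain or loss fitted relative to DMSO.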

Assay [20] in a line: ATG_EGR_CIS: Attagene CIS-FACTORIAL HepG2 Assay for human Early Growth Response 1 (EGR1) (AID 2282938). The following applies: HepG2 Attagene CIS-FACTORIAL EGR reporter mRNA; actives raise or lower the signal. In short, it runs like this: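 Endpoint derived by bidirectional fitting versus DMSO vehicle. Method: cis-promoter reporter units transfected into HepG2, 24 h dosing, RNA isolation, RT-PCR with 6-FAM primer extension and HpaI digestion, then capillary electrophoresis fluorescence detection.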

The structures appear in SMILES notation. “And” between values parts separate entries of the source, which are not always exact repeats. Equal values may be shown once. The source holds several records for some structures; these can differ, active in one and inactive in another. The source made the active and inactive calls. Rule for the calls: active = hit-call score of the fitted dose curve at least 0.9, where 1 is the maximum; inactive = score below 0.9.

Bile acid receptor (Homo sapiens), sequence (Q96RI1 whole entry, looked up): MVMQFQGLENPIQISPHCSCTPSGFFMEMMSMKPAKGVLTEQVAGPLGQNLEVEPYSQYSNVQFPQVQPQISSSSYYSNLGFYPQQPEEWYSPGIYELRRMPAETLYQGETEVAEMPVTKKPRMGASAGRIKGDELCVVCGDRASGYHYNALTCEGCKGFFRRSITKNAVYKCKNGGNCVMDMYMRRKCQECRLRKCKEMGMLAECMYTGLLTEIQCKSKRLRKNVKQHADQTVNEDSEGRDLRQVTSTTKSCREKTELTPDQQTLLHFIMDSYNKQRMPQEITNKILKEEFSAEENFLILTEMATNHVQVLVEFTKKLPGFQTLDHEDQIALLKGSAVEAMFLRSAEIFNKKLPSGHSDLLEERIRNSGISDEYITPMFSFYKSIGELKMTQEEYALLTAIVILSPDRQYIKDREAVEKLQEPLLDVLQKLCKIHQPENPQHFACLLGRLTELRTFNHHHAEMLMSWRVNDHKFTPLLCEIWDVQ
Aryl hydrocarbon receptor (Homo sapiens), sequence (P35869 whole entry, looked up): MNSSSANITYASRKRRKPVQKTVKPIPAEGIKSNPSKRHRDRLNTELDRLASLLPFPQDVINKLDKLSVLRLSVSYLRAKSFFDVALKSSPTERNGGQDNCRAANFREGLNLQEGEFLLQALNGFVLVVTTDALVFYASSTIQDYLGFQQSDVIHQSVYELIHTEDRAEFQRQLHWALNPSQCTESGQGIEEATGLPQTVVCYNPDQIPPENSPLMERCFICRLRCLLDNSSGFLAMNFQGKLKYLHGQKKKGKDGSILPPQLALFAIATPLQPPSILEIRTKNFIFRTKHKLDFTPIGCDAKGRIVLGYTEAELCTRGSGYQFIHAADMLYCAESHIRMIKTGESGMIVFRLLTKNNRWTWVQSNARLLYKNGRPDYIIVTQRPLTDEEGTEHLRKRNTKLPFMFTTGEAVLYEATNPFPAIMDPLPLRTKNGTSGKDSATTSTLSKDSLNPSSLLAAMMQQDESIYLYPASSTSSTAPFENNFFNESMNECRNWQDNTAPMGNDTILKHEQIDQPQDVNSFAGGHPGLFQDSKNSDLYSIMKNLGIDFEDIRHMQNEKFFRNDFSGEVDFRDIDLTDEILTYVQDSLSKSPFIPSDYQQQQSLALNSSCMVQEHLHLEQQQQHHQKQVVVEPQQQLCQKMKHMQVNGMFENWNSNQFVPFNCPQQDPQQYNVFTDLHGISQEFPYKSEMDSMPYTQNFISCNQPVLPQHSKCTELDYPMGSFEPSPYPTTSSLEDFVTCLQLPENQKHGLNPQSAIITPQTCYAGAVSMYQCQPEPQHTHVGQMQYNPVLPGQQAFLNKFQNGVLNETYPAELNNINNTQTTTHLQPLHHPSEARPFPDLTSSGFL
Transcription factor E2F1 (Homo sapiens), sequence (Q01094 whole entry, looked up): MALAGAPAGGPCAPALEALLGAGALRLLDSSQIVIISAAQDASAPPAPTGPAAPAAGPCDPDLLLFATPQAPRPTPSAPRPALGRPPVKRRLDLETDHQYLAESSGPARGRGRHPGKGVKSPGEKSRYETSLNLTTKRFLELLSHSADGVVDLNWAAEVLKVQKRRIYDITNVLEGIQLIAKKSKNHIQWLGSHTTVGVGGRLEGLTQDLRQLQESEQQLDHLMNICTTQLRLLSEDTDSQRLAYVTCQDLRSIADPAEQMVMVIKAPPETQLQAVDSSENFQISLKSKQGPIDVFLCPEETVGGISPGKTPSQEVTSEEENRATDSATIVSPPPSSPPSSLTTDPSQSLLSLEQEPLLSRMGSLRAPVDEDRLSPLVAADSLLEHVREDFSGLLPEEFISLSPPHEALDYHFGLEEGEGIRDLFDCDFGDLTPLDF
Hepatocyte nuclear factor 3-beta (Homo sapiens), sequence (Q9Y261 whole entry, looked up): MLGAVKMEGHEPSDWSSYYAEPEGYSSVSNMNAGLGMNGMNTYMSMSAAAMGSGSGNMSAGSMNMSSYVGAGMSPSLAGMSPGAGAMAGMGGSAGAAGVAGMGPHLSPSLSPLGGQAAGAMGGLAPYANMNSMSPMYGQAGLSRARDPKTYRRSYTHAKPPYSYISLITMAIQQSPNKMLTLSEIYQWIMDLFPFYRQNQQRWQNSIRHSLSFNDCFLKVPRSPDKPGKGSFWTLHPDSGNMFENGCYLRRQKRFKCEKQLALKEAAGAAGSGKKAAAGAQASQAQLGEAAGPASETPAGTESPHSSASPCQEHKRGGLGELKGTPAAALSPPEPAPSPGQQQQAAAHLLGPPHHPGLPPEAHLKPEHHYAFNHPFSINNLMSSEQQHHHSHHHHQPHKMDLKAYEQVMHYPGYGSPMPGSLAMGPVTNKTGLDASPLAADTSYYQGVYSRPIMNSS

By AC50 is commonly meant the concentration at which the activity in the assay is half-maximal. As for `O=S(=O)(c1ccc(Cl)cc1)c1cc(Cl)c(Cl)cc1Cl`, the values for the AC50 in assay [1], in [6] and in [17] were 40.9 µM (active), 100 µM (active) and 19.3 µM (active), respectively. In addition, the outcome in assay [2], in [3], in [4], in assay [5], in assay [7] and in assay [8] was inactive. In addition, the molecule was classed as inactive in assay [9], in [10], in assay [11], in [12], in [13] and in assay [14]. In addition, the call in [15], in [16], in [18] and in assay [19] was inactive.
For `O=c1oc2ccccc2c(O)c1C(CC(O)c1ccc(-c2ccc(Br)cc2)cc1)c1ccccc1` (stereo not given), the AC50 in [1] was 37.6 µM (active) and 30.8 µM (active); in assay [3], 7.97 µM (active) and 57.9 µM (active); in assay [4] it was 54.8 µM (active) and 48.2 µM (active); in [7], 40.6 µM (active); in assay [8] it was 54.6 µM (active); in [20] it was 41.1 µM (active) and 17.8 µM (active). Also, the AC50 in [16] is 46.3 µM (active); in assay [17] it was 50.1 µM (active) and 43.6 µM (active); in assay [19], 24.9 µM (active). Also, the molecule was classed as inactive in assay [2], in assay [5], in [7], in assay [8], in assay [10] and in [11]. For the same molecule, the molecule was called inactive in [13], in assay [14], in [15], in assay [16] and in [19].
Regarding `Cl[C@H]1OCCO[C@@H]1Cl`, the call in assay [1], in assay [2], in [3], in [4], in [5] and in [6] was inactive. In addition, the result in assay [7], in assay [8], in assay [10], in assay [13], in assay [14] and in assay [15] was inactive. Besides, the molecule was classed as inactive in [16], in assay [17], in assay [18] and in assay [19].
